Each sequence was assayed on VDR:RXRa (NR concentration 270 nM, RXRa partner concentration 90 nM) (assay: PBM binding z-score (relative to random genomic background probes); higher = stronger binding; sequences stand for … in GC…GCGATTGACAGCGTAGAATGAAGG).
Procedure: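 Protein-binding microarray (Agilent 4x180K custom design, double-stranded 60-nt probes: 5' GC cap, 34-nt variable region, 24-nt constant primer region; full probe sequence given). Purified or IVT nuclear receptor:RXRα heterodimers (3:1 NR:RXRα, mostly 270:90 nM) or homodimers were incubated for 1 h in PBS with 2% milk and no ligand, then detected with Alexa488 antibodies. Fluorescence from o1-orientation probes (~5 replicates averaged) was converted to z-scores against 500 random hg19 background probes. Variable regions are seed direct-repeat (DR0–DR5) sites, all their single-nucleotide variants and half-site ablations.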

Sequence | PBM binding z-score
TCTGCCAGGTCAGTTGGTCAGCTAACGAGCTGCC | 0.52
ATCTCTTGGTAACCAAGTTCAGTGAATGCCGAAC | 2.38
CCTTACGGGTCACTGACAGGTTATTGCATTTGGA | 3.93
TCTGCTAGGTCAACGATAGTCAGCTAATCTGCTA | 1.24
CGAAAGAGGGCATGAGTTGATAGCAAATGCCGAT | 1.22
ATCGAAAGGTCGAGGTGAGTCTAGAGAAAGGGAA | 3.21
ATATGTAGGTTAGCTGGGGTCATACAGACTAGGC | 6.08
TCGCCTAGGTCATTCAGGGGCCAGTATAGAAAGC | 3.06
TCTATTAGTTGAAGGGCAACCGCCGAGTCCGTTT | 0.974
AATACAGGGTCACTAGGCCAGAGTCGGTACGAAT | 4.03
GTTAGCAGGCCATTTGGGTCACTCAATGACGGGC | 0.985
TCGAGTAGGTTACCAATGGGTCATTCAGCTTTCT | 1.85
CAAACTAGGTCACGTAAGGTCAAAGTCGAATGAC | 7.01
TCTCGTAGATCAATAGAGGTTAAGAAAGTGCGCT | 1.68
TCTTGTATATCAATAGAGGTTAAGAAAGTGCGCT | 2.14
ATACCAAGGAGATCGTGAGGTCGTTGATACTAAC | 1.44
CCGACTGGAGCATAAGGTTACCATAAGCCAGCCC | 0.0802
ACTAGCAGCCCAAGGGTCACTCAAGATTAGTCCG | 2.6
GCGACTGGGGCATCAGCAGGTTTCCATAACTTAA | -0.402
CCTACTGGGCCAAACAGGTCATTGATGCCGATAA | 2.82

Sequence | PBM binding z-score
AGAACGAGGGCAATGAGTTGTTAGCACGGGTGGC | 4.09
TCTCGGAGGACACGTAGGTCAGAGCTTTCCAGAG | 1.13
CCAGACAGGTGAACGGTAACTCAGTCTGGTACGC | -0.205
GCTAGTTGGTTAGTAAAAGGTCACACACCGGTCG | 3.93
GCGACTGGGGCAAAGCAGGTTACCAAAAGGTTGG | 0.136
CCTCGGAGAACAACAGGAGGTCAGAGCTGCCAGA | 1.47
GGAACGAGGGCAAGTTGATAGCTGAGTTTGATGG | 0.643
CCTCGGCGGACAGAAGGTCAGAGCTGTCCGCTTT | 0.473
CAAACTAGGTCACGAAAGCTCAAAGTCGAATGAC | 2.37
ATACCAAGGTGATCCTGAGGTCGTTGATACTAAC | 3.42
CAGCCTAGGTCAGGTCCAGTATAGGAGGAACGTT | 0.304
CGAACTAGGTCATCCAGGATAGTGAATACATTGA | 3.02
TAGCCTAGGTCATTAGGCCAGTATAGTACGCATC | 1.69
TCTGCTAGGTCAGTGGGTCAGCTAACGAGCTGCC | 1.5
GCTAGGAGGACAAGGTCAGAGCTTTGTCCGTAGA | 1.4
ATACCAAGGTGATCGTGAGGTCCTTGATACTAAC | 0.32
TGTCAAAGTTAAAAGGTAACGTAAGTATCCACAC | 0.375
ACTATTAGTTGACTTCGGGCAACCGATACGACGC | 0.179
GCTATCAGTTGAAAGGGCAACCGAATGATTCTCG | 0.34
ACTCGGAGGACAAAGATCAGAGCTACGCCAGTGA | -0.289

From the supplement of paper PMC6555819
